# Test results published in PubChem BioAssay AID435019 (Southern Research Specialized Biocontainment Screening …, 2010).
# Out of some 2,300 compounds screened, about 1,200 (52%) were called active. The set was probably picked from earlier hits. The list shows a part of the results. Results with a measured potency or affinity are listed apart. A number with no mark means an inactive call. The rule behind the calls is not given here.
# Assay: mammalian cell cytotoxicity, dose response, cytotoxicity control for M. tuberculosis inhibitor project (AID 435019);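 note: 0% = background wells and 100% = vehicle-treated cells; lower values mean fewer viable cells so more cytotoxicity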
# Conditions: cytotoxicity counter-screen; series mostly up to 40 µM; viability: at the top concentration
row,Structure (SMILES),viability [%]
1,C=CCN(CC(=O)c1sc(C(=O)OCC)nc1C)c1cccc(Br)c1,91.5
2,CCCCOC(=O)c1ccc(O)cc1,95
3,[O-][n+]1c2ccccc2c2n1CCN1CCOC21c1ccc(Cl)cc1 (stereo not drawn),85.2
4,Cc1nonc1NC(=O)CSc1ccc(-c2ccccc2)nn1,90.2
5,O=C(OCC(=O)c1cccs1)C1=COCCO1,98.4
6,CCCCn1nc(C(=O)Nc2ccccc2N2CCCC2)c2ccccc2c1=O,82.5
7,COC(=O)COc1ccc(-c2nn(C)c(=O)c3ccccc23)cc1,93.7
8,COc1cc(CNC(=O)CCCCCCC(C)C)ccc1O,93
9,COC(=O)Cn1nc(-c2ccccc2)c2cc(Cl)ccc21,88
10,CC1=CC(=O)NP(=O)(Oc2ccc3ccccc3c2)N1 (stereo not drawn),93.5
11,CC(=O)Oc1ccc2occ(C(=O)c3cccs3)c2c1,102
12,Nc1nc2ccccc2n1/N=C/c1ccc(Br)cc1,95.2
13,CC(C)(C)Nc1nc(NC(C)(C)C)nc(-n2ccnc2)n1,90.2
14,CCOC(=O)CNC(=O)CNC(=O)c1nn(-c2ccc(OC)c(Cl)c2)c(=O)c2ccccc12,99
15,CCOC(=O)c1ccc(-n2c(CCC(=O)O)ccc2-c2cccs2)cc1,96.7
16,CC(C)OC(=O)c1ccc(N)cc1,102
17,CCc1ccc(NC2=NCC(c3ccccc3)S2)cc1 (stereo not drawn),87.4
18,CC(C)OC(=O)c1ccc(NC(=S)NC(=O)c2cncc(Br)c2)cc1,94.2
19,Cc1[nH]nc(SCC(=O)NCc2ccccc2)c1[N+](=O)[O-],90.9
20,COc1ccc(-c2ccc(-c3noc(C(C)C)n3)c(OC)n2)cc1,81.4
21,Cc1ccc(Cl)cc1NC(=O)CN1CCN(S(=O)(=O)N2CCOCC2)CC1,90.4
22,Cc1ccc(C(=O)C2CCN(CC(=O)Nc3nc(C)cs3)CC2)cc1,83.6
23,CCCCNC(=S)N/N=C/c1cccc(OCC)c1O,95.4
24,CCOC(=O)CN[C@H]1CCC2C3CC=C4C[C@@H](O)CC[C@]4(C)C3CC[C@@]21C (stereo partly drawn),95.8
25,Cc1ccc(C(=O)ONc2ccc(N=O)cc2)cc1,89.5

row,Structure (SMILES),viability [%]
1,COc1ccc(NC(NC(=O)c2ccc(OC)cc2)C(Cl)(Cl)Cl)cc1 (stereo not drawn),85.7
2,CCOC(=O)c1nn(-c2ccc(C)cc2)c2nc(Nc3ccccc3)cc(=O)n12,94.8
3,Cn1nc([N+](=O)[O-])nc1Sc1ccc(C(C)(C)C)cc1,84.8
4,Cn1cnc(Sc2ncnc3nc[nH]c23)c1[N+](=O)[O-],82.1
5,Cc1cc(C)n(-c2cc(C(C)(C)C)nc3c(-c4ccccc4)cnn23)n1,85
6,Cc1cc(-c2nnc3n2CCCCC3)c(C)n1-c1ccccc1,90.5
7,C/C(=N\N(Cc1ccccc1)c1ccccc1)c1ccncc1,88.6
8,CCOC(=O)CSc1nnc(-c2ccc(S(=O)(=O)NCc3cccs3)cc2)o1,100
9,Cn1c(=S)c2[nH]c(SCCN3CCCC3)nc2n(C)c1=O,93
10,CCOC(=O)CNc1ccc(C(=O)OCC)cc1[N+](=O)[O-],102
11,CCCc1cc(C(N)=S)ccn1,94.8
12,CCCn1c(=N)n(CC(=O)c2ccc(OCC(=O)OC)cc2)c2ccccc21,97.9
13,Cc1ccc(S(=O)(=O)N2CCC(C(=O)OCc3ccccc3)CC2)cc1C,96.3
14,NC(=O)c1cccn1-c1ncc(C(F)(F)F)cc1Cl,106
15,CCOC(=O)C1=NOC(CNc2ncc(C(F)(F)F)cc2Cl)C1 (stereo not drawn),97.5
16,CCOC(=O)c1ccc(N=C2SC(C(=O)Nc3ccc(C(=O)O)cc3)CC(=O)N2Cc2cccs2)cc1 (stereo not drawn),90.3
17,Cc1cc(C2=NNC(=NC3CCCCC3)SC2)c(C)n1-c1c(C)n(C)n(-c2ccccc2)c1=O,98.9
18,S=C(NCCN1CCOCC1)N/N=C/c1cccs1,89.9
19,Cc1ccc(C)c2nc(N3CCCC3)c(C#N)cc12,91.6
20,Cc1nc(SCC(=O)NC2CCCCC2)[nH]c(=O)c1C,95.2
21,CC1CCCC(C)N1C(=O)COC(=O)c1cc(-c2cccs2)nn1-c1ccccc1 (stereo not drawn),101
22,CCOC(=O)COc1ccc(C2CC(C)=NN2c2ccccc2)cc1 (stereo not drawn),96.7
23,O=C(CCN1C(=O)C2C3C=CC(C3)C2C1=O)Oc1ccc2ccccc2c1 (stereo not drawn),94.8
24,O=C(COC(=O)C1CCN(c2ccc(C(F)(F)F)cn2)CC1)Nc1ccc(F)cc1[N+](=O)[O-],95.2
25,O=C(Cc1ccc(Nc2nc3ccc(Br)cc3[nH]2)cc1)NCCc1cccs1,86.8

row,Structure (SMILES),viability [%]
1,Brc1cccc2sc(N3CCN(c4ccccc4)CC3)nc12,85.2
2,Cc1[nH]n(S(=O)(=O)Cc2ccccc2)c(=O)c1N=Nc1ccccc1Cl,105
3,CN1CCN(c2c(F)cc3c(=O)c(C(=O)O)cn4c3c2OCN4C)CC1,98.7
4,C=C(C)C1CC=C(CN2CCN(Cc3ccccc3)CC2)CC1 (stereo not drawn),93.8
5,Cc1cccc(C2=N/C(=C\c3cccs3)C(=O)O2)c1,104
6,Cn1c(=O)c2[nH]c(-c3ccc(S(=O)(=O)O)cc3)nc2n(C)c1=O,94.3
7,C=CCOC(=O)COc1ccc2c(C)c(CC)c(=O)oc2c1,99.1
8,Cc1ccc(/C=N/NC(=S)NC(C)C)o1,97.9
9,C/C(CCc1ccc2c(c1)OCO2)=N\NC(=S)NC(C)C,81.8
10,CCCCCCC[N+](CC)(CC)CCCCc1ccc(Cl)cc1,89.3
11,COc1cc(/C=N/N2CCOCC2)ccc1OCc1ccc(Cl)cc1,85.8
12,COc1ccc(N=Cc2c(OC)ccc3ccccc23)cc1,90
13,COc1ccccc1/C=C/C(=O)Nc1ccc(S(=O)(=O)Nc2cc(C)on2)cc1,91.3
14,Cc1cn(-c2ccc(Br)cc2)[nH]c1=O,96.3
15,CN(C(=O)COC(=O)c1ccc([N+](=O)[O-])cc1Cl)C1CCCCC1,101
16,COc1ccccc1N(O)C1CC(=O)N(c2ccc(Br)cc2)C1=O (stereo not drawn),94.8
17,O=C(OCC(=O)c1c[nH]c2ccccc12)c1cc(Br)ccc1O,94.9
18,COc1cccc(COC(=O)c2ccc3c(=O)n4c(nc3c2)CCC4)c1OC,83
19,C=CCn1c(N)cc(=O)nc1SC(CC)C(=O)Nc1ccc(C(C)=O)cc1 (stereo not drawn),102
20,NC(=O)c1ccc(N=Cc2ccc([N+](=O)[O-])s2)cc1,80.4
21,CCN(CC)C(=S)SSC(=S)N(CC)CC,85.7
22,O=C(CSCC(=O)Nc1ccc2ccccc2c1)NCc1ccccc1,105
23,C/C(=C\C(=O)c1ccccc1)Nc1ccc(Cl)c(Br)c1,99.4
